Only some compounds are listed: those with a hit (about 4.5% of all), similar ones and a draw of the others.
ALR inh: inhibitors of human sulfhydryl oxidase ALR. 290,000 compounds, 3.8% hits. inhibition, % (concentration not given with the values). purified ALR, DTT oxidation, H2O2 HRP-luminol luminescence. P55789;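 active = mean replicate inhibition above about 79%, with every replicate also reaching it, limit read from the data; inconclusive = only one of the two criteria met; inactive = mean below limit and not every replicate reaching it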
GRK2 inh: human GRK2 inhibition via aptamer displacement; inhibition of aptamer binding, % at 10 µM; P25098; bead flow cytometry, FAM-aptamer displacement from GRK2; 330,000 compounds, 0.59% hits; AID 488847;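 active = inhibition of aptamer binding above 40%, roughly 3 SD of noise, on plates passing a quality check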;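 also: median bead fluorescence of bound FAM aptamer so fluorescent compounds give negative values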
Target sequence (P25098 whole entry, looked up): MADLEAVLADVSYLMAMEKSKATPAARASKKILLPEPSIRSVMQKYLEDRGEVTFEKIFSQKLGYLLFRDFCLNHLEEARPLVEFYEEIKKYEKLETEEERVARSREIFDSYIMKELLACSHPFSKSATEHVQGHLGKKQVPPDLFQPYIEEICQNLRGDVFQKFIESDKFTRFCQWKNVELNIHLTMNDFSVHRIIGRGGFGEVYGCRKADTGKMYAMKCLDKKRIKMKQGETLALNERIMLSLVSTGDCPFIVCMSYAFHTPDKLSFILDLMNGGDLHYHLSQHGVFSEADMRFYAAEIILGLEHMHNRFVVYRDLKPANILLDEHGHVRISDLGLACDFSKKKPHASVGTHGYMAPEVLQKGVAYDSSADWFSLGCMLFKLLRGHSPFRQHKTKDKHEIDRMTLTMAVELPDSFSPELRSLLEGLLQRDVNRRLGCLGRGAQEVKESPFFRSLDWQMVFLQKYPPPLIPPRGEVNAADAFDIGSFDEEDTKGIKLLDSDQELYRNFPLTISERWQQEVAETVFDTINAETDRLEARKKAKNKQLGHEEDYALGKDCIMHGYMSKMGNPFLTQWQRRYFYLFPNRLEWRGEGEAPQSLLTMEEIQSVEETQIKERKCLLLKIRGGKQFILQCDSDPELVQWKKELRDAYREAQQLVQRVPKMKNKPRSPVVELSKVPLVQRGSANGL
Rtt109 HAT inh: inhibitors of Candida albicans Rtt109/Vps75 histone acetyltransferase; Q5AAJ8; purified Rtt109/Vps75, ThioGlo CoA-SH fluorescence, 4 h; inhibition, % at 34.9 µM; 330,000 compounds, 0.16% hits; AID 540336;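 active = inhibition of at least 50% in every replicate; inconclusive = best replicate reaches 50% inhibition but some replicates fall short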
HDAC3 inh: human HDAC3 inhibition. AID 2718. 320,000 compounds, 0.15% hits. recombinant HDAC3, fluorogenic peptide/trypsin coupled, fluorescence. inhibition, % at 8.3 µM. O15379; in the data active = inhibition above about 26%, passing the limit was not always enough; inconclusive = no clear call, values can overlap the other calls
Rce1 inhib: yeast Ras-converting enzyme inhibition; Q03530; AID 2563; calls only; 290,000 compounds, 0.27% hits; yeast membranes, quenched prenylated peptide cleavage fluorescence;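 active = fall in fluorescence gain of 50% or more versus controls, with final raw signal at or below 3038400; inconclusive = same 50% fall but final raw signal above 3038400; inactive = fall in fluorescence gain under 50%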;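 also: plate controls were neutral control wells for no effect and wells lacking membranes for full effect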
Efflux pump mplx: blocks antifungal efflux pumps in multiplex yeast assay. 330,000 compounds, 0.44% hits. S. cerevisiae Candida pump triplex, Nile Red efflux. inhibition, % at 10 µM;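 active = plate passing quality check with inhibition over a set limit, or well fluorescence over plate mean plus 4 SD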;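 also: Nile Red retained in pooled yeast measured as flow cytometry median fluorescence; 0% = buffer negative control and 100% = Enniatin B positive control; higher means more Nile Red kept so more efflux inhibition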
An asterisk follows results filed as active; i = inactive; ? = inconclusive; . = not tested or not shown; + = active, no number.

SMILES	ALR inh	GRK2 inh	Rtt109 HAT inh	HDAC3 inh	Rce1 inhib	Efflux pump mplx
Cc1ccc(OCC(=O)NCCNC(=O)COc2ccc(C)cc2)cc1	-3	0	-1	2	i	0
Cc1ccc(Cl)cc1NC(=O)CSc1sc2c(O)cc(=O)[nH]c2c1C#N	92*	6	1	-2	i	0
O=C1C[C@@H]2c3c(cccc3CN1Cc1ccc(Br)cc1)C[C@@H](O)[C@H]2O	.	.	-8	.	.	.
O=C(O)c1sccc1Oc1ccc(NS(=O)(=O)c2ccccc2)cc1	-1	0	4	2	i	0
O=C(N/N=C/c1coc2ccc(Cl)cc2c1=O)c1cc(O)cc(O)c1	96*	9	-4	16	i	0
COc1ccc(CCNc2nc(-c3ccc(NC(C)=O)cc3)cs2)cc1OC	97*	2	-1	-1	i	0
COc1ccc(CN(CC(=O)NCc2ccco2)C(=O)CNS(=O)(=O)c2ccc(C)cc2)cc1	.	0	-5	5	i	0
COc1ccc(C2CC(=O)N3CN(c4ccc(C)c(Cl)c4)CSC3=C2C#N)cc1 (stereo not drawn)	-20	1	-1	51*	i	0
COc1cc(/C(C)=N/N2CCN(c3ccccc3OC)CC2)ccc1O	99*	0	1	-3	i	0
CCSC1=N/C(=C\c2ccc(C(=O)O)cc2)C(=O)S1	71	2	-4	9	i	0
O=C(CCN1Cc2ccccc2C1)c1ccc2c(c1)OCCO2	19	2	100*	.	i	0
CC(C)C(=O)N(c1ccc2oc(=O)sc2c1)S(=O)(=O)c1ccccc1	96*	3	14	1	i	0
CN(C)S(=O)(=O)c1cccc(NC(=O)/C=C/c2ccc(S(=O)(=O)N3CCOCC3)cc2)c1	-7	0	12	0	.	0
Cc1ccc(C(=O)CSc2nc(C(C)C)nc3ccccc23)cc1	98*	0	-2	16	i	0
Cc1cc(Cl)ccc1NC(=O)CSc1n[nH]c(N)n1	-14	6	-1	2	.	0
COc1ccc(CCN=C(N)NS(=O)(=O)c2cc(F)ccc2F)cc1	0	0	-9	1	i	0
CCOc1ccccc1NC(=O)NNC(=O)CCc1ccc(OC)cc1	-4	0	-1	-8	i	0
C=CCn1c(N)cc(=O)nc1SCC(=O)Nc1ccc2ccccc2c1	99*	0	4	-2	i	0
COc1ccc2[nH]c3c(NCc4ccco4)ncnc3c2c1	98*	0	.	-15	i	0
CCOc1cccc(C(=O)NNC(=O)C2C3C=CC(C3)C2C(=O)O)c1 (stereo not drawn)	-1	5	16	-10	i	0
Cc1cc(N=Nc2ccccc2)c(NCC(O)C(O)C(O)CO)cc1C (stereo not drawn)	98*	1	9	15	i	0
COC(=O)[C@H](CC(C)C)N(Cc1ccccc1)S(=O)(=O)N(Cc1ccccc1)[C@@H](CC(C)C)C(=O)OC	-4	0	4	11	.	0
CCOc1cc(S(=O)(=O)N2CCC(Cc3ccccc3)CC2)c(OCC)cc1-n1cnnn1	-20	0	55*	-4	i	0
Cc1ccc(OCc2cc(C(=O)NCC3COCCO3)no2)cc1C (stereo not drawn)	2	4	0	2	i	0
CC(C)c1ccc(NC2CCCN(C(=O)c3n[nH]c4c3CCC4)C2)cc1 (stereo not drawn)	99*	0	0	6	i	0
SMILES	ALR inh	GRK2 inh	Rtt109 HAT inh	HDAC3 inh	Rce1 inhib	Efflux pump mplx
CCOc1ccc(N2C(=O)CSC2c2ccncc2)cc1 (stereo not drawn)	100*	0	63*	3	i	0
Cc1nc(N2CCOCC2)c2cc(-c3ccccc3)sc2n1	2	0	13	2	+	0
Cc1cc(C)nc(NCC(O)CNc2ccccc2Cl)n1 (stereo not drawn)	92*	1	11	12	.	0
O=C(Oc1ccccc1-c1csnn1)c1cccs1	99*	2	-3	4	i	0
COC(=O)c1ccccc1NC(=O)/C=C/C(=O)O	.	3	1	3	i	0
Cc1ccccc1CSCCNC(=O)CSCc1ccc([N+](=O)[O-])cc1	99*	0	-4	7	i	0
Cc1ccc(S(=O)(=O)N(C)CCN(C)S(=O)(=O)c2ccc(C)cc2)cc1	.	.	8	.	.	.
COc1cc(-c2nc(CN3CCCN(C(=O)c4ccco4)CC3)c(C)o2)ccc1F	-5	0	3	-6	i	0
COC(=O)c1ccccc1NC(=O)c1sc(=S)n(C)c1N	42	1	7	-2	.	0
Nc1ncc(-c2ccc([N+](=O)[O-])cc2)cn1	-10	0	.	5	i	0
Cc1ccc(N2CCC(N3CCN(C4CCCCC4)C(CCO)C3)CC2)cc1 (stereo not drawn)	99*	0	.	1	i	0
CCOC(=O)N1CCN(C(=O)c2cc(COc3cccc(C(F)(F)F)c3)on2)CC1	0	1	2	5	i	0
CC(=O)N1c2ccc(S(=O)(=O)N3CCC(C(=O)NCCc4ccc(Cl)cc4)CC3)cc2CC1C (stereo not drawn)	-5	0	-10	6	i	0
Cc1nc(Cl)c(Cl)n1CCOc1ccccc1	0	0	5	0	i	0
CN(C(=O)c1cc2ccccc2o1)c1c(N)n(Cc2ccccc2)c(=O)[nH]c1=O	.	0	44	5	.	0
CC(C)(O)C#Cc1ccc(C(=O)NCCC(=O)O)s1	-4	0	-1	1	i	0
O=C(Nc1cccnc1)c1ccc2ccccc2c1O	91*	4	-3	-20	i	0
NC(=O)c1ccsc1NC(=O)COC(=O)[C@@H]1CCCN1C(=O)c1cccs1	.	.	-10	.	.	.
COc1ccc(NC2CCCN(C(=O)c3cc(CC(C)C)nc(N)n3)C2)cc1 (stereo not drawn)	93*	1	11	6	i	0
CCOc1c(Br)cc(CNc2ccc(N3CCOCC3)cc2)cc1OC	98*	0	4	-3	i	0
O=C(NC(=S)NNC(=O)c1ccccc1[N+](=O)[O-])c1ccc(Br)cc1	99*	0	7	0	i	0
O=C(NCc1ccco1)c1ccccc1Nc1ccc(F)cc1	99*	0	8	-6	i	0
O=C(COc1ccccc1Cl)NCCCNC(=O)c1ccco1	-2	0	1	1	i	0
COc1ccc(-c2cc3c(=O)n(CC(=O)N4CCN(C)CC4)ncn3n2)cc1	-5	0	8	-8	i	0
CCOC(=O)c1ccc(NC(=O)CSCc2ccco2)cc1	100*	0	3	?	i	4
CCN1CCN(c2c(Cl)cccc2NC(=O)c2cc3ccccc3o2)CC1	.	0	-2	4	i	2
